a7 integrin act: activators of alpha7 integrin expression for muscular dystrophy; alpha7betagal myoblasts, beta-gal FDG fluorescence, 48 h; Potency, µM (titrated, usually from 38.3 µM), actives largely listed as activators; actives 0.064% (n = 350,000); AID 624291; active means well fitted activation curve with a large enough effect; inconclusive means small, poorly fitted or top-dose-only effect; inactive means no such curve, though single readings can be large or run the other way; further: nearly all actives have a fitted effect of over 60% in size
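alpha7betagal+/- myoblasts (passage 13, 250/well) treated 48 h at 37C with compounds at 1:260 dilution of DMSO stock. Lysed, then beta-galactosidase activity read as FDG fluorescence (ex 480/em 540) after 30 min, with pre-read for autofluorescence.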
DRD3 antagonist: D3 dopamine receptor (human) antagonism | D3R cells, DiscoveRx beta-arrestin luminescence, antagonist mode; stronger effect = lower value | AID 652054 | max response, negative = inhibition, % | actives 2.5% (n = 360,000) | P35462; in the data active means max response below about -50%; inconclusive means no clear call, values can overlap the other calls
Target sequence (P35462 whole entry, looked up): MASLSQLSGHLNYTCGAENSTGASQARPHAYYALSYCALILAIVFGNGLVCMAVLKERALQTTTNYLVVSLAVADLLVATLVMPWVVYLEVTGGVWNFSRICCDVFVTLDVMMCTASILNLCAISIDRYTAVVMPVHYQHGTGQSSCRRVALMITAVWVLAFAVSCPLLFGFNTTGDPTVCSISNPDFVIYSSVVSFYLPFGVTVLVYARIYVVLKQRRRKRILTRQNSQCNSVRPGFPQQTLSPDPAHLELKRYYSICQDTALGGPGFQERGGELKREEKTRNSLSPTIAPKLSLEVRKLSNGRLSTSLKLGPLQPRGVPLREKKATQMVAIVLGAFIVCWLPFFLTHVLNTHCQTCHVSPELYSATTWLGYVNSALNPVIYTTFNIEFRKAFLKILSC
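Cells plated overnight at 1500 cells/well, then exposed to library compounds with dopamine controls for 90 minutes at 37 degrees C. DiscoveRx reagent added for 30–60 minutes at room temperature; luminescence read, quantitative HTS format.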
DRD3 agonist: D3 dopamine receptor (human) agonism. P35462. D3R DiscoveRx beta-arrestin cells, luminescence, 90 min. max activation, %. actives 0.58% (n = 410,000); in the data active means max activation above about 30%
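Agonist mode: compounds and dopamine controls were applied to plated cells for 90 min at 37 degrees C after an overnight attachment at 1500 cells/well. Luminescent read-out followed 30 - 60 minutes at room temperature with DiscoveRx detection reagent.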
Each line names hits and unclear results; the compound was inactive in the other large screens. An excerpt weighted towards active compounds, which were near 2.9% of everything screened.

COc1ccccc1N1CCN(Cc2nc(N)nc(Nc3ccccc3)n2)CC1	DRD3 antagonist -71
O=C(CSc1nnc2c(n1)[nH]c1ccc(F)cc12)N1CCOCC1	none
CC(C)C[C@H]1COc2cc(Br)ccc2S(=O)(=O)N1	none
CN(C)CCOc1cc(Cl)cc(Cl)c1	DRD3 antagonist -64
CC(C)NS(=O)(=O)c1ccc(NC(=O)Cc2ccsc2)cc1	none
Cc1ccc(NC(=S)NCCc2ccccc2)c(C)c1	none
COc1ccccc1Cc1noc(-c2cc(Cl)ccc2OC)n1	none
CC(C)C(NC(=O)c1ccco1)C(=O)OCC(=O)N1CC(=O)Nc2ccccc21 (stereo unspecified)	none
CC(C)CNC(=S)NC1CC2CCC(C1)N2Cc1ccccc1 (stereo unspecified)	DRD3 antagonist -75
CCCN(CCC)C(=O)CSc1nc2n[nH]c(C)c2c(=N)n1-c1ccc(OC)cc1	none
CC(C)CNC(=S)NC1CC2CCCC(C1)N2C1CCCCC1 (stereo unspecified)	DRD3 antagonist inconclusive
COc1ccc2c(C)c(Cl)c(=O)oc2c1	none
CCCn1nc(NS(C)(=O)=O)c2cc3cccc(C)c3nc21	DRD3 antagonist -53
Nc1ccc(C(=O)OCc2nc3ccccc3s2)cc1	DRD3 antagonist -51
O=C(CCc1nc2ccccc2c(=O)[nH]1)NNC(=O)c1cccc(Cl)c1	none
c1ccc(-c2ncc(CN3CCN(c4ccccn4)CC3)[nH]2)cc1	DRD3 antagonist -105
O=C(CCC(=O)N1CCOc2ccc(Cl)cc21)NCCCN1CCC(Cc2ccccc2)CC1	DRD3 antagonist -71
COc1ccc2nc(Cl)cc(Cl)c2c1	none
Cc1ccccc1NS(=O)(=O)c1ccc(S(=O)(=O)N2CCCC2)cc1	none
CCCCCCSc1ccc(-c2nc3ccc(C)cn3c2NCc2ccccc2)cc1	none
O=C(CSc1nnc2scc(-c3ccc(Cl)cc3)n12)Nc1cccc(C(F)(F)F)c1	none (no result: a7 integrin act, DRD3 antagonist)
CC(CNC(=O)Cn1ccc2cc(S(=O)(=O)N3CCCCCC3)ccc21)c1ccccc1 (stereo unspecified)	none (no result: a7 integrin act, DRD3 antagonist)
COCCn1c(C)cc(C(=O)COC(=O)c2ccc(Br)o2)c1C	a7 integrin act inconclusive, DRD3 antagonist -82
COC(=O)c1ccc(CN2CCc3ccc(NC(=O)c4ccncc4)cc3C2)cc1	DRD3 antagonist inconclusive
CSCCC(=O)N(C)CC1CCN(CCc2cccc(C(F)(F)F)c2)CC1	none
COc1ccccc1/C=C/CN1CCCC(CO)(Cc2cccc(Cl)c2)C1 (stereo unspecified)	DRD3 antagonist -59
O=C(CN1CCC2(CC1)OCCO2)c1ccc2cc[nH]c2c1	none
CC(CCc1ccccc1)NCC(O)COc1ccccc1 (stereo unspecified)	DRD3 antagonist -64
O=C(CN(c1ccccc1)S(=O)(=O)c1ccc(F)cc1)NCc1cccs1	none
COc1ccc(S(=O)(=O)NC2CCCCCC2)cc1C(N)=O	none
O=C(N/N=C/c1ccccc1F)NC12CC3CC(CC(C3)C1)C2	none
COc1ccc(Cl)cc1C(=O)NCCS(=O)(=O)N1CCN(c2ccccc2OC)CC1	none (no result: a7 integrin act, DRD3 antagonist)
Cc1cc(C(=O)Cn2ncc(Cl)c(Cl)c2=O)c(C)n1CC(F)(F)F	DRD3 antagonist -58.8
O=C(Nc1ccc(Nc2ccccc2)cc1)c1ccc(F)cc1	none
CCCc1cc(=O)[nH]c(SCC(=O)Nc2ccc(OCc3ccccc3)cc2)n1	none
COc1ccccc1N1CCN(CCCN2C(=O)C3CCCCN3C2=O)CC1 (stereo unspecified)	DRD3 antagonist -66
COc1ccc(C(CNC(=O)CCNS(=O)(=O)c2ccc(Br)cc2)N2CCCC2)cc1 (stereo unspecified)	DRD3 antagonist -50.4
Nc1nc2ccc(N3CCOCC3)cc2s1	DRD3 antagonist -76
O=C(CCC1COc2ccccc2O1)Nc1ccccn1 (stereo unspecified)	none
O=C(CNC(=O)c1nc[nH]c1C(=O)N1CCNCC1)OCc1ccccc1	none
CCn1cc(CN2CCC(C(=O)Nc3ccc(Oc4ccccc4F)cc3)CC2)c(C)n1	DRD3 antagonist inconclusive
Cn1c(=NC(=O)CS(=O)(=O)c2ccccc2)sc2cc(F)ccc21	none
COC(=O)c1ccc(SCC(=O)NC2CCCC2)c([N+](=O)[O-])c1	none
CC(=O)Nc1cccc(NC(=O)C(F)(F)F)c1	none
O=C(O)c1ncsc1-c1ccccc1	none
CCOC(=O)c1ccc(N2CCN(c3cc(Cl)ccc3C)CC2)c(NC(=O)Nc2cccc(OC)c2)c1	none (no result: a7 integrin act, DRD3 antagonist)
O=C(CCC(=O)N1CCc2ccccc2C1)N1CCN(S(=O)(=O)c2ccccc2)CC1	none
CCc1c(-c2ccccc2)ncn1Cc1cccc(-c2ccccc2)c1	none (no result: a7 integrin act)
CC1CCC2C(=O)N(c3ccc(C(=O)Oc4cccc5cccnc45)cc3)C(=O)C2C1 (stereo unspecified)	DRD3 antagonist -68
CC(C)(Cc1ccc(O)cc1)NC(=O)CC(=O)N/N=C/c1ccc(Cl)cc1	none
CCN(c1ccccc1)S(=O)(=O)c1ccc(NC(=O)c2nc(S(C)(=O)=O)ncc2Cl)cc1	DRD3 antagonist -93
COc1cc(Cl)c(CN2CCCC(CO)(Cc3cccc(Cl)c3)C2)cc1OC (stereo unspecified)	none
O=C(CSc1nnc(Nc2ccccc2F)s1)NCc1ccco1	DRD3 antagonist -59
CSc1ccc(OC2(C)CCN(Cc3ccc(OC(C)C)cc3)C2)cc1 (stereo unspecified)	DRD3 antagonist inconclusive (no result: a7 integrin act)
COc1ccc2c(c1)c1nnc(SCC(=O)N3CCCCC3C)nc1n2C (stereo unspecified)	none
COc1ccc(CNC(=O)C2CCC(=O)N(CCCN3CCCC3=O)C2)c(OC)c1 (stereo unspecified)	DRD3 agonist 33
CC(C)(C)OC(=O)C[C@H]1C/C=C\C[C@H](CC(=O)N(CCO)Cc2ccccc2)C(=O)NCCOC1=O	none
O=Nc1nc2ncccn2c1-c1ccccc1	DRD3 antagonist -57
COc1ccc(C(=O)/C(=C\c2ccco2)N2C=CC=CC2=C(C#N)C#N)cc1	DRD3 antagonist -65
O=c1cc(-c2ccccc2Cl)oc2c(NS(=O)(=O)c3cc(Cl)cc(Cl)c3O)ccc(O)c12	DRD3 agonist 36
Cc1ccc(C)c(N2CCN(C(=O)CCc3nc(-c4ccccc4C)no3)CC2)c1	none
O=C(CNCc1ccccc1Cl)Nc1ccccc1N1CCCCC1	DRD3 antagonist -60
CS(=O)(=O)c1ccc(C(=O)Nc2ccc(N3CCOCC3)cc2)c(Cl)c1	a7 integrin act inconclusive
C[C@@H]1Cc2c(O)c(O)cc(O)c2C(=O)O1	none
COCCNC(=O)c1cn(Cc2c(F)cccc2Cl)nn1	none
CC(CN1CCCCC1)OC(=O)c1ccccc1F (stereo unspecified)	none
COc1ccc(N2CCN(CCC3Oc4cc([N+](=O)[O-])ccc4NC3=O)CC2)cc1 (stereo unspecified)	a7 integrin act 8.9µM
CCN(CC)CCN(C(=O)c1ccc2c(c1)CCCC2)c1nc2ccc(OC)cc2s1	DRD3 antagonist inconclusive
CSc1nc(-c2ccccc2)[nH]c(=S)c1C(C)=O	DRD3 antagonist -93

Bioassay records (PubChem)
